# Screening data from PubChem.
# ADAM17 inh: ADAM17 inhibitors, primary screen, biochemical, QFRET; Disintegrin and metalloproteinase domain-containing protein 17 (Homo sapiens), P78536; recombinant ADAM17, EDANS/DABCYL FRET peptide cleavage; inhibition, % at 6.95 µM; actives 0.83% (n = 370,000);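 active = inhibition above the mean of compounds lying between control limits plus 3 SD, set per campaign, cut at about 8.5% in these data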;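 note: 0% = DMSO-only wells as the low control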
# ADAM10 inh: human ADAM10 inhibitors, primary screen, biochemical, QFRET, HTS. Disintegrin and metalloproteinase domain-containing protein 10 (Homo sapiens), O14672. recombinant ADAM10, EDANS/DABCYL FRET peptide cleavage, 3 h. AID 720582, 2013. actives 0.62% (n = 370,000). inhibition, % at 7 µM;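 active = inhibition above a per-campaign cutoff equal to the mean of compounds falling between control-based bounds plus 3 SD, cut at about 20% in these data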;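 note: 0% = DMSO wells while the 100% control is not disclosed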
# Target sequence (O14672 214-748 limits assumed): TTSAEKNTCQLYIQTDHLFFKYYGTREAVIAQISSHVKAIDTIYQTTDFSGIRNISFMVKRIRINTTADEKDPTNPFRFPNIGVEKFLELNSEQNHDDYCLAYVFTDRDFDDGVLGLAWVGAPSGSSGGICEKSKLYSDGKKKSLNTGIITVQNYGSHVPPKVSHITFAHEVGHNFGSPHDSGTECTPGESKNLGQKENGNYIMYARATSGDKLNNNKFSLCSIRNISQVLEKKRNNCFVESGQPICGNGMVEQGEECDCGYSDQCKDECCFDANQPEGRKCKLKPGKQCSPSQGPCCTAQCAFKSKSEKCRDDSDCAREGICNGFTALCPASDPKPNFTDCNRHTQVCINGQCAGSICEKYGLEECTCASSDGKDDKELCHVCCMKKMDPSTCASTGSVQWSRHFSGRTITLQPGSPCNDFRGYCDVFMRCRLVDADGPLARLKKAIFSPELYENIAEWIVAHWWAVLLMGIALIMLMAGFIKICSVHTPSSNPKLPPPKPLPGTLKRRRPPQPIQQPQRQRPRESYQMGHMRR
# proKLK7 act: proKLK7 zymogen activators, primary screen, biochemical, fluorescence intensity | purified proKLK7, EDANS-DABCYL substrate fluorescence; 100% is mature enzyme control, 0% vehicle | activation, % at 7 µM | actives 0.9% (n = 370,000) | AID 652039, 2013;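 active = activation above the mean of all tested compounds plus 3 SD, computed per campaign excluding outliers beyond control limits, cut at about 13% in these data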
# PLC-gamma1 inh: PLC-gamma1 enzyme inhibitors, primary screen, biochemical, fluorescence, purified enzyme | inhibition, % at 12.2 µM | fluorogenic substrate | actives 0.84% (n = 370,000) | AID 720700, 2013; in the data active = inhibition above about 9.5%
# PLC-beta3 inh: human PLC-beta3 inhibitors, primary screen, biochemical, fluorescence | Purified PLC-beta3, fluorogenic substrate | AID 720704, 2013 | actives 0.18% (n = 370,000) | 1-phosphatidylinositol 4,5-bisphosphate phosphodiesterase beta-3 (Homo sapiens), Q01970 | inhibition, % at 12.2 µM;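 note: 0% = median of compound wells on plate and 100% = full blocker control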
# HGIII-sPLA2 inh: human group III sPLA2 inhibitors, primary screen, biochemical, QFRET, BODIPY PC-A2 liposome substrate; QFRET BODIPY PC-A2 liposome hydrolysis, fluorescence; inhibition, % at 12.2 µM; actives 0.56% (n = 370,000);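 active = inhibition above mean plus 3 SD of compounds lying within the high and low control bounds, cut at about 19% in these data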;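 note: 0% = median of test compound wells and 100% = no enzyme DMSO wells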
# ADAM10 confirm: human ADAM10 inhibitors, confirmation, biochemical, QFRET, triplicate. shares compounds with ADAM10 inh. ADAM10 QFRET peptide cleavage, EDANS fluorescence. inhibition, % at 6.95 µM. actives 1% (n = 2,100). AID 743208, 2013;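 active = inhibition above about 20% chosen separately for each screening run, limit read from the data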;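 note: 0% = DMSO wells and 100% = marimastat wells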
# ADAM17 ctr: ADAM17 inhibitors, counter-screen for ADAM10 exosite inhibitor project, biochemical, QFRET, high throughput. inhibition, % at 6.95 µM. shares compounds with ADAM10 inh. actives 0.5% (n = 2,100). ADAM17 QFRET peptide cleavage, EDANS fluorescence;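 active = mean triplicate inhibition above the solvent-only control wells' mean plus 3 SD, cut at about 12% in these data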;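 note: 0% = DMSO wells and 100% = marimastat wells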
# ADAM10 counter: ADAM10 inhibitors, counter-screen for ADAM17 exosite inhibitor project, biochemical, FRET, human ADAM10; shares compounds with ADAM17 inh; recombinant ADAM10, EDANS/DABCYL FRET peptide cleavage, 3 h; inhibition, % at 6.95 µM; actives 47% (n = 2,900);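 active = mean inhibition over the triplicate runs exceeds the activity threshold set in the earlier primary screen, cut at about 20% in these data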;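 note: 0% = DMSO wells and 100% = marimastat wells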
# ADAM17 confirm: ADAM17 inhibitors, hit retest, confirmation, biochemical, QFRET peptide cleavage | shares compounds with ADAM17 inh | recombinant ADAM17, EDANS/DABCYL QFRET peptide cleavage | inhibition, % at 6.95 µM | actives 65% (n = 2,900);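 active = mean inhibition across replicates above the hit cutoff set in the primary screen, cut at about 8.5% in these data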;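 note: 0% = DMSO wells and 100% = marimastat wells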
# PLCgamma1 ctr: PLC-gamma1 enzyme inhibitors, counter-screen for PLC-beta3 inhibitor project, biochemical, fluorescence; shares compounds with PLC-gamma1 inh; purified PLC-gamma1, fluorogenic substrate; inhibition, % at 12.3 µM; actives 3.1% (n = 3,300); in the data active = inhibition above about 9.5%
# PLCb3 confirm: PLC-beta3 inhibitor confirmation, biochemical, fluorescence, purified enzyme. inhibition, % at 12.3 µM. shares compounds with PLC-gamma1 inh. fluorogenic substrate fluorescence. AID 743261, 2014. actives 1% (n = 3,300)
# Active calls of the source: *; · = no result shown; ! = not confirmed by another sample. In the library only some 3.4% were active in any assay of this set; here they are far more common. Cut-off read from the data, not from the text of the source, unless noted: active = inhibition above about 11%; inactive = the rest.
SMILES,ADAM17 inh,ADAM10 inh,proKLK7 act,PLC-gamma1 inh,PLC-beta3 inh,HGIII-sPLA2 inh,ADAM10 confirm,ADAM17 ctr,ADAM10 counter,ADAM17 confirm,PLCgamma1 ctr,PLCb3 confirm
CCn1c(C)nnc1SCC(=O)Nc1nccs1,6.4,14.9,-0.6,3.3,0.9,2.3,·,·,·,·,·,·
CC(C)(C)NC(=O)[C@@H]1C[C@@H]2CCCC[C@@H]2CN1C[C@@H](O)[C@H](Cc1ccccc1)NC(=O)[C@H](CC(N)=O)NC(=O)c1ccc2ccccc2n1,8.2,26.3*!,0.0,9.7*!,-0.4,-37.5,1.9,-0.1,·,·,-7.7,-5.0
COc1ccc(-c2c(Cc3ccccc3)nc(NC(=O)c3ccccc3F)n2C)cc1,1.7,-1.2,0.2,-2.2,-6.1,18.5,·,·,·,·,·,·
N/C(=N\N=C\c1cccs1)SC1CC(=O)N(c2ccc(Br)cc2)C1=O (configuration not stated),8.2,16.8,-0.2,7.2,3.0,-30.7,·,·,·,·,·,·
Cc1ccc2c(c1)N(CCCC(=O)NCc1cccs1)C(=O)CO2,-1.1,-7.2,-0.8,-5.3,1.5,1.4,·,·,·,·,·,·
CCc1ccccc1NCC(=O)Nc1ccc(Cl)c(C(F)(F)F)c1,17.4*,34.9*,0.3,12.1*,8.0,11.8,5.8,3.2,40.4*,19.3*,-1.3,0.9
O=C(Nc1nnc([C@H]2C[C@H](O)[C@@H](CO)O2)s1)Nc1ccc(F)cc1F,-2.7,-6.5,-0.7,-2.7,4.7,0.8,·,·,·,·,·,·
CCOC(=O)C1CCCN(C(=O)c2cccc(S(=O)(=O)N(Cc3ccccc3)c3ccccc3OC)c2)C1 (configuration not stated),14.4*,30.1*,-0.2,9.7*,1.9,-7.8,3.7,0.6,24.5*,12.0*,-5.8,-2.6
COc1ccc2nc(NC(=O)C3CCCN3S(=O)(=O)c3ccc(C)cc3)sc2c1 (configuration not stated),8.6*,21.9*,0.5,7.8,6.8,-29.3,-0.2,0.6,13.3,8.1,·,·
COc1ccc(NC(=O)c2cc(-c3ccc(F)cc3C)n[nH]2)cc1OC,4.4,-9.7,-0.2,4.0,1.6,3.7,·,·,·,·,·,·
Nc1cc(Cl)ccc1Oc1ccc2ccccc2c1,16.8*,29.0*,0.3,13.8*,-4.7,4.0,9.2,3.0,11.8,11.7*,-1.9,-4.8
CC(C)CNS(=O)(=O)/C=C/c1ccccc1CCNC(=O)OC(C)(C)C,-1.7,5.4,-0.3,3.8,3.4,-2.5,·,·,·,·,·,·
COc1ccc(NC(=O)C(Sc2nnc(-c3ccncc3)n2-c2ccccc2C)c2ccccc2)cc1Cl (configuration not stated),15.2*,28.2*,-0.4,10.8*,4.0,-17.8,7.4,2.2,30.4*,14.7*,1.7,-3.4
Cc1ccc([N+](=O)[O-])cc1-c1[nH]c(-c2ccc(O)c(O)c2)nc1-c1ccccc1,8.8*,21.3*,0.0,9.7*,7.5,13.4,6.1,2.3,27.6*,13.2*,3.8,6.7
N#C/C(=C\c1ccccc1)C(=O)NNS(=O)(=O)c1cccc([N+](=O)[O-])c1,34.8*,69.3*,-0.3,11.0*,0.7,-35.5,3.3,0.8,7.9,5.7,2.3,5.6
CCSc1ccc([C@@H]2[C@H]3C(=O)N(C)C(=O)[C@H]3[C@]3(C(=O)OC)CCCCN23)cc1,17.8*,22.1*,0.9,10.2*,3.0,-21.5,3.3,0.6,-2.5,5.0,-6.3,-4.1
O=C(NCCC1=CCCCC1)c1ccc2c(c1)N(Cc1ccccc1)C(=O)CS2,16.9*,27.2*,0.6,10.8*,9.0,-10.4,8.5,1.6,25.8*,13.3*,-1.2,-6.7
Cc1ccccc1-c1cc(C(=O)NCc2ccc(OC(F)(F)F)cc2)n(CC2CC(c3cccnc3)=NO2)n1 (configuration not stated),10.3*,21.2*,-0.2,11.4*,1.1,-20.6,5.3,3.2,25.4*,13.0*,-3.2,-8.0
COc1ccc(OC)c(NC(=O)CNC(c2ccccc2)c2ccccc2)c1,13.9*,24.5*,0.8,12.7*,2.9,6.5,5.1,2.2,37.0*,14.0*,-6.0,-1.6
COc1ccc(-n2c(SCC(=O)Nc3ccc(Oc4ccccc4)cc3)nnc2-c2cccnc2)cc1,-2.9,-4.8,0.9,1.9,-2.5,10.1,·,·,·,·,·,·
N#Cc1nc(COc2ccc(Cl)cc2)oc1N1CCN(Cc2ccccc2)CC1,8.6*,21.9*,0.8,5.1,4.1,-8.8,1.5,1.3,25.8*,16.4*,·,·
COc1ccc(OC)c(-c2csc(NC(=O)COC(=O)C3(C)CC3(Cl)Cl)n2)c1 (configuration not stated),17.7*,39.0*,0.9,15.8*,0.2,-11.1,10.0,2.9,18.1,12.2*,-1.8,-4.0
CN1CCN(c2oc(COc3ccc(-c4ccccc4)cc3)nc2C#N)CC1,18.1*,26.6*,0.9,10.9*,5.9,-43.4,3.2,0.8,23.4*,14.3*,-9.0,-5.0
